Inconclusive results are not listed. Activity calls are given as the source filed them.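 How the source made its calls, unless noted: active means aptamer binding inhibition above 30%, about 3 SD of noise from non-fluorescent compounds; inactive means inhibition at or below 30%.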
How the values were obtained:
[1] = rapamycin-like changes in RPL19A-GFP expression – cell-based, S. cerevisiae, multiplex flow cytometry, primary screen (AID 1862; in the data active means percent of DMSO control GFP below about 86%;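 further: lower values mimic rapamycin by blocking the RPL19A rise seen in DMSO cells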); conditions: S. cerevisiae RPL19A-GFP strain, flow cytometry fluorescence, 3 h; at 10 µM; stronger effect = lower value
[2] = TOR pathway GLN3 branch reporter MEP2-GFP changes – S. cerevisiae, multiplex flow cytometry, primary screen (AID 1867;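 active means GFP response, as percent of the DMSO control, above the screen-wide mean plus 3 SD, about 139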;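 further: median GFP channel fluorescence of barcode-gated MEP2-GFP cells measured by flow cytometry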); conditions: S. cerevisiae MEP2-GFP strain, 3 h, at 10 µM, stronger effect = higher value, 100% means same as DMSO wells
[3] = TOR pathway RTG branch CIT2 reporter changes – S. cerevisiae, GFP fusion, multiplex flow cytometry, primary screen (AID 1870;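 active means percent response above a set limit, the screen-wide mean plus 3 SD, cut at about 130% in these data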;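 further: barcoded CIT2-GFP strain pooled with four other GFP strains with rapamycin as positive control; median GFP fluorescence per well over plate mean of DMSO wells so 100% = DMSO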); conditions: S. cerevisiae CIT2-GFP expression, 3 h, at 10 µM, stronger effect = higher value
[4] = TOR pathway LAP4-GFP level changes – S. cerevisiae, multiplex flow cytometry, primary screen (AID 1873;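 active means GFP signal, as percent of the solvent control, above the screen mean plus 3 SD, about 149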); conditions: S. cerevisiae LAP4-GFP expression, 3 h, at 10 µM, stronger effect = higher value
[5] = yeast AGP1-GFP level changes, GLN3 branch – cell-based, multiplex flow cytometry, S. cerevisiae, primary screen (AID 1887;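 active means GFP signal above the screen-wide mean plus 3 SD, that is over about 124.5% of the solvent control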;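 further: AGP1-GFP fusion strain of S. cerevisiae within a five-strain barcoded multiplex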); conditions: 3 h, at 10 µM, stronger effect = higher value
[6] = reduced mouse 2C T cell binding to pMHC/ICAM-1 vesicles – MLPCN validation set, flow cytometry, LFA-1/ICAM-1 modulator project, pilot screen (AID 2523;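 active means response below a set limit, under 55% cells CD8-positive and vesicle-bound, and CD8 cells' 90th-percentile brightness under 279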;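 on vesicle binding response: mean PE anti-B7-1 fluorescence of CD8+ cells relative to row control; 100% = QL9-loaded vesicles with DMSO vehicle in the same plate row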); conditions: 2C mouse CD8+ T cells, at 7 µM, stronger effect = lower value; double positive events: measured here: CD8+/vesicle+ event percentage
[7] = biological target: Integrin beta-1 (Homo sapiens) + Integrin alpha-4 (Homo sapiens) (UniProt P13612+P05556); test: alpha4beta1 integrin LIBS antibody binding reduction – U937 cells, HUTS-21 mAb, flow cytometry, validation set, VLA-4 allosteric modulator project, pilot screen (AID 2674;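 active means inhibition above 50%, about 3 SD of the validation set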;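 further: antibody binding induced by the VLA-4 ligand LDV present at three times its Kd; 0% = LDV ligand with antibody and no compound and 100% = antibody without LDV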); conditions: HUTS-21 LIBS mAb binding, at 6.7 µM, stronger effect = higher value, binding induced by LDV ligand
[8] = calorie-restriction mimetic ROS inhibitors, yeast – validation compound set, pilot screen (AID 2706;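 active means superoxide response below 65% of plate, a cut near 3 SD across the whole screen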;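 further: yeast exposed to compound for one week at 30 degrees C before staining; 100% = mean of all compound wells on the same plate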); conditions: S. cerevisiae aging, superoxide DHE fluorescence; at 10 µM; stronger effect = lower value
[9] = biological target: Beta-adrenergic receptor kinase 1 (Homo sapiens) (UniProt P25098); test: GRK2 binders displacing RNA aptamer, biochemical, validation, human GRK2, bead flow cytometry (AID 488806); conditions: bead-bound GRK2, FAM-aptamer displacement, at 10 µM, stronger effect = higher value
[10] = biological target: Beta-2 adrenergic receptor (Homo sapiens) (UniProt P07550); test: agonist-induced loss of surface beta2AR – cell-based, FAP fluorogen, flow cytometry, validation set, pilot screen (AID 504459;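 active means percent response above 42, roughly 3 SD of non-fluorescent test compounds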;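 further: agonist-driven loss of surface beta2AR via internalization measured by FAP dye flow cytometry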); conditions: Am2.2-beta2AR cells, at 10 µM, stronger effect = higher value
[11] = biological target: AP-2 complex subunit beta (Homo sapiens) (UniProt P63010); test: beta-arrestin/AP2 interaction blockers – biochemical, validation set, GST-AP2 beads, flow cytometry, pilot screen (AID 504541;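 active means inhibition above 54%, about 3 SD of non-fluorescent compounds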;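 further: AP2 carries R879A mutation and is captured from E. coli lysate; bead-bound FITC arrestin peptide fluorescence measuring arrestin peptide binding to AP2; 0% = DMSO wells and 100% = excess unlabeled arrestin peptide control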); conditions: FITC arrestin peptide, at 10 µM, stronger effect = higher value, AP2 beta2 appendage fragment, R879A mutant
[12] = cytosolic pH regulators acting via V-ATPase – S. cerevisiae, pHLuorin, HTS validation (AID 504600; in the data active means response above about 15%;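 further: plate controls were DMSO for no effect and reference compound for full effect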); conditions: V-ATPase proton transport, at 10 µM, stronger effect = higher value
[13] = tested on: anti-desmoglein-3 scFv antibody binding to human DSG3; test: blockers of pathogenic pemphigus antibody–desmoglein-3 binding – biochemical, validation compound set, bead-based, flow cytometry, pilot screen (AID 588368;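 active means binding below the plate cutoff, the plate median minus 3 SD, with a reading above zero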;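 further: signal is the median channel fluorescence of bead-bound GFP antibody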); conditions: Protein G beads, DSG3-Fc, scFv-GFP binding, at 10 µM, stronger effect = lower value
[14] = Nile Red efflux blockade in pump-expressing yeast – validation compound set, multiplex, phenotypic, pilot screen (AID 588506;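 active means efflux inhibition above 0.42, the validation set average plus 4 SD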;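 further: Nile Red retained in cells so higher fluorescence means more efflux inhibition; 0 = negative control wells and 1 = enniatin B 25 µM full block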); conditions: S. cerevisiae pump-expressing triplex, Nile Red efflux flow cytometry; at 10 µM; stronger effect = higher value; the pumps come from Candida albicans
[15] = biological target: ATP-binding cassette sub-family B member 6 (Homo sapiens) (UniProt Q9NP58); test: blockers of ABCB6-driven porphyrin uptake – K562-ABCB6 cells, flow cytometry, validation set, pilot screen (AID 588550;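 active means inhibition above the screen-wide mean plus 3 SD, about 51%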;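 further: 0% = DMSO wells and 100% = benzethonium chloride 70 µM positive control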); conditions: K562-ABCB6 porphyrin accumulation, 1 h, at 10 µM, stronger effect = higher value
[16] = AML differentiation inducers, ER-HoxA9 marrow cells – cell-based, GFP/MAC1 double positive, flow cytometry, validation set, primary screen (AID 588685;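 active means differentiation response of at least 50%, scaled between solvent and reference control, from cells with both markers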;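 further: compound exposure lasts four days before antibody staining and flow analysis; 0% = DMSO wells and 100% = 5 µM fulvestrant positive control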); conditions: stronger effect = higher value, normalized: vehicle 0, fulvestrant 100

Integrin beta-1 (Homo sapiens) + Integrin alpha-4 (Homo sapiens), sequence (P05556 whole entry, looked up): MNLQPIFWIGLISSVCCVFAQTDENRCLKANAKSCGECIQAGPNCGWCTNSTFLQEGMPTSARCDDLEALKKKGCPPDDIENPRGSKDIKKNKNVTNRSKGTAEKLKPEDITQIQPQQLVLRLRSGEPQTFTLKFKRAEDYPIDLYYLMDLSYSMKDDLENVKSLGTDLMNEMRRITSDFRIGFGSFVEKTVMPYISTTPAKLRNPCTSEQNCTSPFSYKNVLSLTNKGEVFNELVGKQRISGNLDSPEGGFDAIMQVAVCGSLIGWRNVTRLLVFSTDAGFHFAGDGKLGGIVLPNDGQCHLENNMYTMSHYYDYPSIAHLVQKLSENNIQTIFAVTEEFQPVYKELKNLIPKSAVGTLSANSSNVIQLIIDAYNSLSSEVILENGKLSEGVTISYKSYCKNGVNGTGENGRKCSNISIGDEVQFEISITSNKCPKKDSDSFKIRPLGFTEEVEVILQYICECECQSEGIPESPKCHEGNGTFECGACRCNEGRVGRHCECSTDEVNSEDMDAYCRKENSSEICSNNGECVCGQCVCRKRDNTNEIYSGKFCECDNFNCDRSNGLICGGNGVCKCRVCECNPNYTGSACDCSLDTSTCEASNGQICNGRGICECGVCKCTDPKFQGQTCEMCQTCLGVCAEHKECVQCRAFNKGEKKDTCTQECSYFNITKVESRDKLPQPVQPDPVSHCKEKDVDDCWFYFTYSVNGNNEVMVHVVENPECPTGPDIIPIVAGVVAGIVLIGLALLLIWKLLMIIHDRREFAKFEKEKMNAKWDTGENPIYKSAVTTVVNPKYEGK
Integrin beta-1 (Homo sapiens) + Integrin alpha-4 (Homo sapiens), sequence (P13612 whole entry, looked up): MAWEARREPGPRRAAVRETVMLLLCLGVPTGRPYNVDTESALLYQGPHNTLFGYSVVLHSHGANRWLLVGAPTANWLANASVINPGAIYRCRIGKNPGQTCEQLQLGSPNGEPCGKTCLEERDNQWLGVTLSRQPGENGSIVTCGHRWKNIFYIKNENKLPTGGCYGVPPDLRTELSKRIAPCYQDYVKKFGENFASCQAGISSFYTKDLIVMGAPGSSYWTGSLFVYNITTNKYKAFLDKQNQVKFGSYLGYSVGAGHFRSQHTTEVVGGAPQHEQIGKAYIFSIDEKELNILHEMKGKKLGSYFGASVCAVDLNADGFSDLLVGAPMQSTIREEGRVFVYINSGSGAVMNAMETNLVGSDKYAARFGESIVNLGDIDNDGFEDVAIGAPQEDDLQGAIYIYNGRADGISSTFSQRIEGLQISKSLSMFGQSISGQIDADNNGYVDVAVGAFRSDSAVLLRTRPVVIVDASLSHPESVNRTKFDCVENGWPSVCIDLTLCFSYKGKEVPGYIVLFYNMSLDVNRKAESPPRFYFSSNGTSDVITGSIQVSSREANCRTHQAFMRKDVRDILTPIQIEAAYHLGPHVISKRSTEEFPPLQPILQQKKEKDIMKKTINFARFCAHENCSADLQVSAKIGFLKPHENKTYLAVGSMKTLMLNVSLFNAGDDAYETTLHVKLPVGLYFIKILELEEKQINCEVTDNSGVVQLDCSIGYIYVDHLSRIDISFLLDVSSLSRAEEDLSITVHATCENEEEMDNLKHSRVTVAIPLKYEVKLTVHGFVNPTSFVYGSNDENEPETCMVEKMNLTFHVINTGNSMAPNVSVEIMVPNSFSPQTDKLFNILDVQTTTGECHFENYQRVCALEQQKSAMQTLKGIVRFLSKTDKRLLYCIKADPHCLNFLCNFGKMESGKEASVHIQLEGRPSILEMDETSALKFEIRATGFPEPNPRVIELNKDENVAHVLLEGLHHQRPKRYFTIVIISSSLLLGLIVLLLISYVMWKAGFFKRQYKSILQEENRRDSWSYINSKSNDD
ATP-binding cassette sub-family B member 6 (Homo sapiens), sequence (Q9NP58 whole entry, looked up): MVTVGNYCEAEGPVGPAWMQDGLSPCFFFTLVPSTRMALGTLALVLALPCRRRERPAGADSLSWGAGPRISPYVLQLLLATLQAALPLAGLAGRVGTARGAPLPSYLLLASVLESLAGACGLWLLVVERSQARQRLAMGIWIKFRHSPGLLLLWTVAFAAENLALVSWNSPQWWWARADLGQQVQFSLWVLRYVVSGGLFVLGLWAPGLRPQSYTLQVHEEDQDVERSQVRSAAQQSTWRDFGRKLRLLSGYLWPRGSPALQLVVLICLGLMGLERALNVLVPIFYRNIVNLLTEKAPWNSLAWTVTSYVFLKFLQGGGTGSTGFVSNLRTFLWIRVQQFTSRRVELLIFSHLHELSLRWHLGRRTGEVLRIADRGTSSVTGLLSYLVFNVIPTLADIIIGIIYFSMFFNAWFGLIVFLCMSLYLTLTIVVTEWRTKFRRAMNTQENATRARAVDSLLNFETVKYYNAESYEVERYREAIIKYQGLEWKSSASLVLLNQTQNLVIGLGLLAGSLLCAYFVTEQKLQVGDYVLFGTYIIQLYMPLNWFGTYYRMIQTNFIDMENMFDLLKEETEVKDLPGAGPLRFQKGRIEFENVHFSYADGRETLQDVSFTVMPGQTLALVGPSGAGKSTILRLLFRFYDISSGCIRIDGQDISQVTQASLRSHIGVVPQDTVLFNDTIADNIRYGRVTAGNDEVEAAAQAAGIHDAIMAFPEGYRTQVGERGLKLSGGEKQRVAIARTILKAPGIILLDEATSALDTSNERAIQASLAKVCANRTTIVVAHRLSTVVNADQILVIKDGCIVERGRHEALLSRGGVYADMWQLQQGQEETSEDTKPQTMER
Beta-2 adrenergic receptor (Homo sapiens), sequence (P07550 whole entry, looked up): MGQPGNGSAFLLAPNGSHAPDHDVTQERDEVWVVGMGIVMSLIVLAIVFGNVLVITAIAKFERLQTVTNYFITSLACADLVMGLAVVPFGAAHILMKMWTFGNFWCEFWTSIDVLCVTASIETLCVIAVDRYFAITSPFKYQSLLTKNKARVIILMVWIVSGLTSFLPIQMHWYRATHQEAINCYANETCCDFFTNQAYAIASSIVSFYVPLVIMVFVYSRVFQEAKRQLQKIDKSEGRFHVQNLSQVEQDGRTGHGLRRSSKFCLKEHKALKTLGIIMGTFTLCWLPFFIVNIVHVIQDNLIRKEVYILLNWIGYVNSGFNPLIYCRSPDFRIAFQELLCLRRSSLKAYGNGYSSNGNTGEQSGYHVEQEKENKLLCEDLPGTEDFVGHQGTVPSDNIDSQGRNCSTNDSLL
AP-2 complex subunit beta (Homo sapiens), sequence (P63010 whole entry, looked up, the tested form may be a part, one chain of several): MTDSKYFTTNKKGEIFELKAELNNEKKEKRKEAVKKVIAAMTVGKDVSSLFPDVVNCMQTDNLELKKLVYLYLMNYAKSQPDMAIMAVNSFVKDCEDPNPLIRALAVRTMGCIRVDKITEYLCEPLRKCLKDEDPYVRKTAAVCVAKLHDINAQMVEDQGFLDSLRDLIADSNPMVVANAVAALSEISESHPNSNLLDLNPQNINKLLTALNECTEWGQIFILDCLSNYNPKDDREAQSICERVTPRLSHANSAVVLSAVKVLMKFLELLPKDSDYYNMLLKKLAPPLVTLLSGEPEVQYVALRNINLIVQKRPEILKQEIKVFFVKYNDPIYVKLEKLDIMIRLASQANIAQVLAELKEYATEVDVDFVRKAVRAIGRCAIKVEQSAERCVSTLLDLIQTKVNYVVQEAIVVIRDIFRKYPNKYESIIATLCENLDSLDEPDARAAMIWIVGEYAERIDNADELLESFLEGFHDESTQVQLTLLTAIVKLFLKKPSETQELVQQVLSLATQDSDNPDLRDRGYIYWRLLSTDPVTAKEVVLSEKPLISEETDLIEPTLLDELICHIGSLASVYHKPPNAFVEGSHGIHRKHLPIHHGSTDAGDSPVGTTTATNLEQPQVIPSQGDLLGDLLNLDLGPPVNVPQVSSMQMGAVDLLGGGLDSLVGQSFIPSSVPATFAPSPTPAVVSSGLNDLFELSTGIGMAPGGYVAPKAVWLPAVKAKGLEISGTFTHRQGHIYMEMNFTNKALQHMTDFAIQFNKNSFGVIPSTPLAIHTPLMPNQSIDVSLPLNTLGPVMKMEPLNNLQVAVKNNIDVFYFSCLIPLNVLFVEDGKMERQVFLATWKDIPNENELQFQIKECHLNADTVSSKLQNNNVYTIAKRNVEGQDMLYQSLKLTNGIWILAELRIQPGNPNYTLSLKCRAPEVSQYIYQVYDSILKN
Beta-adrenergic receptor kinase 1 (Homo sapiens), sequence (P25098 whole entry, looked up): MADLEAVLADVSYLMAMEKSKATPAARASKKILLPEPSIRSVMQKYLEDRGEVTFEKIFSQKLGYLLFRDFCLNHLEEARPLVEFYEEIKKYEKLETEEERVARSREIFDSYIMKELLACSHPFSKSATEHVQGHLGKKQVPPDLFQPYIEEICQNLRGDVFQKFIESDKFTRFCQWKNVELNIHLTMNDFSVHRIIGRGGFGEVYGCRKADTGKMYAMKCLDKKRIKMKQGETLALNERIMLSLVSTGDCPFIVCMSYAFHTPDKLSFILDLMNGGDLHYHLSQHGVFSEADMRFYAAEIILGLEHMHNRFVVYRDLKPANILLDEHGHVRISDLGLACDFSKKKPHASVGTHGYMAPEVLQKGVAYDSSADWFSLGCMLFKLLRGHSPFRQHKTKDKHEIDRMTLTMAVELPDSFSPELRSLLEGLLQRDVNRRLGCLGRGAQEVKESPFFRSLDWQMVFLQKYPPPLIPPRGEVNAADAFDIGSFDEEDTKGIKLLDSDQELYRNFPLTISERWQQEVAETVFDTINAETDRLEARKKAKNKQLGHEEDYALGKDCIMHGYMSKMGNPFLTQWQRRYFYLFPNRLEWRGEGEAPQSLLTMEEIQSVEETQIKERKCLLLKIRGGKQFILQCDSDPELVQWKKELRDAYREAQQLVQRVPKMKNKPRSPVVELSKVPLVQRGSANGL

O=C(Nc1cccc(Oc2c(F)c(F)c(F)c(F)c2F)c1)N1C[C@@H]2C[C@@H](C1)c1cccc(=O)n1C2
inactive: percent of DMSO control GFP [1] 100% | GFP response vs DMSO [2] 101% | percent response of DMSO control [3] 101% | GFP response vs DMSO [4] 98% | GFP response, % of DMSO [5] 101% | vesicle binding response [6] 215% | inhibition [7] 15.1% | superoxide response (% of plate) [8] 104% | aptamer binding inhibition [9] 2% | response [10] -14.9% | inhibition [11] -6.11% | response [12] 0.72% | binding (% of control) [13] 88% | efflux inhibition (fraction of control) [14] -0.35 | inhibition [15] -6% | differentiation response [16] 7.09%
63.7%: double positive events [6]

COc1cc2c(cc1OC)C1(CCCC1)CNC2c1cccc([N+](=O)[O-])c1 (stereo not drawn)
54.7%: double positive events [6]
inactive: percent of DMSO control GFP [1] 99.3% | GFP response vs DMSO [2] 103% | percent response of DMSO control [3] 95.8% | GFP response vs DMSO [4] 109% | GFP response, % of DMSO [5] 92.8% | vesicle binding response [6] 235% | inhibition [7] -57.8% | superoxide response (% of plate) [8] 99.7% | aptamer binding inhibition [9] -2% | response [10] 23.6% | inhibition [11] -2.35% | binding (% of control) [13] 99.1% | efflux inhibition (fraction of control) [14] 0.05 | inhibition [15] 4% | differentiation response [16] -8.8%
active: response [12] 35.2%

COc1cc(C)nc(-n2nc(C)cc2OC)n1
61.8%: double positive events [6]
inactive: percent of DMSO control GFP [1] 101% | GFP response vs DMSO [2] 103% | percent response of DMSO control [3] 96.6% | GFP response vs DMSO [4] 92.7% | GFP response, % of DMSO [5] 102% | vesicle binding response [6] 5320% | inhibition [7] -12.9% | superoxide response (% of plate) [8] 88.7% | aptamer binding inhibition [9] 1% | response [10] -8.04% | inhibition [11] 2.91% | binding (% of control) [13] 95.9% | efflux inhibition (fraction of control) [14] 0.02 | inhibition [15] 2% | differentiation response [16] 8.06%
active: response [12] 48.8%

O=C(Cc1cccc2ccccc12)N1CC[C@@]2(O)CCCC[C@H]2C1
inactive: percent of DMSO control GFP [1] 92% | GFP response vs DMSO [2] 138% | percent response of DMSO control [3] 104% | GFP response vs DMSO [4] 85.3% | GFP response, % of DMSO [5] 85% | vesicle binding response [6] 252% | inhibition [7] 10.3% | superoxide response (% of plate) [8] 110% | aptamer binding inhibition [9] 11% | response [10] 0.11% | inhibition [11] -11.6% | response [12] 2.02% | binding (% of control) [13] 105% | efflux inhibition (fraction of control) [14] -0.24 | inhibition [15] 10% | differentiation response [16] -2.46%
62%: double positive events [6]

Reference: PubChem BioAssay
